From PubChem BioAssay
Sm TGR block – inhibitors of Schistosoma mansoni thioredoxin glutathione reductase; purified TGR, DTNB reduction, TNB absorbance 405 nm; Potency, µM (top dose mostly 114 µM), without a hit: top-dose activity change, negative = inhibition, most hits filed as inhibitors; actives 3% (n = 360,000); note: % is set by controls: 0 for no effect and ±100 for the full control effect; nearly all actives have a fitted effect of over 60% in size
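TGR 20 nM + NADPH 100 uM (dispensed conc.), cpd preinc 15 min RT; start with NADPH (500 uM addition) then DTNB (15 mM addition). Kinetic TNB absorbance, 405 nm filter. Four-parameter Hill fit across titration.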
AMA1-RON2 inh – inhibitors of Plasmodium falciparum AMA1-RON2 interaction. Potency, µM (titrated, usually from 58.2 µM), without a hit: top-dose activity change, negative = inhibition, actives largely listed as inhibitors. AlphaScreen AMA1-biotinylated RON2 peptide binding. AID 720542. actives 0.2% (n = 360,000);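 note: 0% = vehicle wells and -100% = peptide control; nearly all actives have a fitted effect of over 45% in size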
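AMA1 (3D7) with his tag at 25 nM final met compounds first, then biotinylated RON2 peptide at 25 nM; detection used donor plus acceptor beads, 10 µg/mL apiece, read by AlphaScreen after 30 min at room temperature.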
Pf growth 96h – P. falciparum growth inhibition at 96 hour, primary screen for plastid delayed-death inhibitors; AID 504834; P. falciparum luciferase reporter growth, 96 h; Potency, µM (top dose mostly 28.7 µM), for the others: top-dose activity change, negative = inhibition, hits mostly inhibitors; actives 6.9% (n = 320,000); note: % is set by controls: 0 for no effect and ±100 for the full control effect
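Erythrocytes infected with luciferase-expressing P. falciparum were dispensed at 2% hematocrit and 0.05% parasitemia (final), then incubated with compounds 96 hours at 37 C in 5% CO2. Luminescence after detection reagent addition reported growth.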
NS1 inh – blocks influenza NS1 protein function; Potency, µM (top dose mostly 46.1 µM), for the others: at the top dose activity, positive = more growth; actives 0.4% (n = 270,000); AID 2326; calls by dose curve; note: actives are rising curves; nearly all actives have a fitted effect of over 50% in size
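Read-out: OD600 growth recovery of NS1-expressing budding yeast. Cells grown overnight at 30C in -URA glucose medium, washed, resuspended and diluted 1:100 in 2% galactose assay medium, pH 6.0. Same strain lacking NS1 served as positive control.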
Pf growth 48h – inhibits P. falciparum growth in the first generation, 48 h; actives 5.9% (n = 310,000); P. falciparum luciferase growth in erythrocytes, 48 h; Potency, µM (top dose mostly 28.7 µM), without a hit: at the highest dose activity change, negative = inhibition, hits mostly inhibitors; note: % is set by controls: 0 for no effect and ±100 for the full control effect
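First compound was added to culture medium, then infected red cells at 0.1% parasitemia and 2% hematocrit (final). After incubation at 37 C under 5% CO2, luciferase detection reagent was dispensed and light output recorded.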
* hit, by the source's call; ? = inconclusive; . = not tested or not shown. Only some compounds are listed: those with a hit (about 11% of all), similar ones and a draw of the others. Unless noted, calls come from the whole dose curve; as a rule, active = well fitted curve in the direction sought with a large enough effect; inconclusive = small, poorly fitted or top-dose-only effect, or another doubt; inactive = no such curve, though single readings can be large; an effect the other way counts as inactive or inconclusive. Potency is the fitted concentration of half-maximal effect.

SMILES	Sm TGR block	AMA1-RON2 inh	Pf growth 96h	NS1 inh	Pf growth 48h
CCC(=O)c1ccc(OC(=O)N(C)c2ccccc2)cc1	.	-5.7%	4.1%	-10.3%	56.3%
COc1ccc(C2=NOC(Cn3c(Cc4ccc(Cl)cc4)nc4c3c(=O)n(C)c(=O)n4C)C2)cc1 (centres undefined)	1.5%	4.4%	13.1µM*	-62.8%	-8.6%
CC(=O)N1CCN(C(=O)c2ccc(-n3c(C)ccc3C)cc2)CC1	-29.2%	-4.8%	?	-0.5%	?
COc1ccccc1NS(=O)(=O)c1cc(NC(=O)C2CCC2)ccc1N1CCCCC1	18.5%	-5.1%	?	?	?
CCOc1cc2c(cc1OCC)C(c1ccccc1)N(c1ccccc1)C(=O)C2 (centres undefined)	1.4%	-18.7%	4.15µM*	-3.9%	?
CCOc1ccc(C(=O)NCCc2sc(-c3ccc(OC)c(OC)c3)nc2C)cc1	-7.3%	.	.	.	.
CCOc1ccc(C2C(C(=O)OC)=C(C)NC3=C2C(=O)c2ccccc23)cc1OC (centres undefined)	-7.5%	.	.	.	.
CCCC(=O)NC(Oc1ccc(OC)cc1)C(Cl)(Cl)Cl (centres undefined)	.	8.6%	-14.3%	1.5%	1.3%
Cc1ccc(-c2nnc(SCC(=O)Nc3ccc4c(c3)OCCO4)n2N)cc1	8.1%	-1.7%	10.4µM*	5.8%	7.7%
COC(=O)c1ccc(-n2c(C)cc(C(=O)COC(=O)C3=COCCO3)c2C)cc1	.	5.8%	.	.	.
Cc1n[nH]c(=S)n(/N=C/c2cccc([N+](=O)[O-])c2)c1=O	12.5%	54.7%	?	-4.8%	1.65µM*
O=C(NN1C(=O)/C(=C/C=C/c2ccco2)SC1=S)c1ccncc1	3.16µM*	5.62µM*	14.4%	13.8%	-62.1%
Cc1cccn2c(=O)c3cc(C(=O)NCCc4ccc(S(N)(=O)=O)cc4)n(C)c3nc12	-1.9%	.	.	.	.
CC(C)CCNC(=O)CN1C(=O)COc2ccc(S(=O)(=O)N3CCOCC3)cc21	0.6%	.	.	.	.
Cc1cccc(N2CCN(C(=O)C3CCN(S(=O)(=O)c4cn(C)cn4)CC3)CC2)c1C	-11.7%	.	.	.	.
O=C(N/N=C/c1ccc(O)c(O)c1O)/C(=C/c1ccc([N+](=O)[O-])cc1)NC(=O)c1ccccc1	0.0%	36.9%	9.28µM*	-2.7%	.
Fc1ccccc1/C=C1\CCCC2=C1Nc1nnnn1C2c1ccccc1F (centres undefined)	6.31µM*	-5.3%	106.5%	27.0%	-10.4%
CCCCOc1nc2ccccc2nc1C(C#N)C(=O)NC1CCCCC1 (centres undefined)	0.0%	16.2%	1.47µM*	-2.6%	12.1%
CCOC(=O)c1ccc2c(c1)[C@@H]1C=CC[C@@H]1[C@H](c1cccc(OC)c1OC)N2	0.1%	.	.	.	.
COC(=O)C1=C(C(=O)OC)[C@@H]2N(C)c3ccc(OC)cc3[C@@]23C[C@@H](C(=O)OC)N(S(=O)(=O)c2ccc([N+](=O)[O-])cc2)C3=N1	2.2%	-29.2%	13.1µM*	-2.4%	7.38µM*
COc1ccc(-c2nc(CS(=O)CC(=O)NC3CCCC(C)C3C)c(C)o2)cc1OC (centres undefined)	12.6µM*	-5.2%	11.7µM*	0.3%	-13.6%
COc1cccc(=O)c2c(C)n(-c3ccc(C(=O)O)cc3)c(C)c12	?	2.8%	22.8%	14.4%	?
COc1cccc(C(=O)N2N=C(c3cccc(OC)c3)CC2(O)C(F)(F)F)c1 (centres undefined)	12.7%	23.9%	11.4%	-20.7%	9.2%
Cn1c(=O)n(C)c2cc(N3CCOCC3)c(NS(=O)(=O)c3ccc(Br)cc3)cc21	7.7%	.	.	.	.
COC(=O)c1ccc(-n2c(C)cc(C(=O)CCl)c2C)cc1	4.47µM*	-13.4%	-16.1%	.	?
SMILES	Sm TGR block	AMA1-RON2 inh	Pf growth 96h	NS1 inh	Pf growth 48h
CC(C)CNC(=O)C1CCCN(C(=O)NCc2ccccc2)C1 (centres undefined)	10.4%	-3.3%	4.65µM*	-0.8%	4.1%
CCOc1ccc(NC(=O)C(=O)c2cc(C)n(-c3cc(C)cc(C)c3)c2C)cc1	1.2%	.	.	.	.
Cn1c(COc2ccc(Cl)cc2)nnc1SCc1ncc(-c2ccccc2)o1	22.4µM*	32.5%	?	-51.9%	?
O=C(Nc1cccc(NC(=O)c2ccc(-c3ccc(Br)cc3)o2)c1)c1ccco1	-10.8%	-3.1%	?	21.8%	9.28µM*
COc1ccc2c(c1)C1=NN(/C(C)=C\C(C)=O)C(c3ccccc3)C1CC2 (centres undefined)	56.2µM*	0.0%	1.2%	-16.2%	13.1µM*
CC(C)(C)S(=O)(=O)c1ccccc1C(=O)O	0.0%	14.0%	9.28µM*	6.7%	158.9%
O=C(O)CC12CC3CC(C1)CC(n1ncc(NCc4ccccc4Cl)c(Cl)c1=O)(C3)C2	-5.5%	-0.3%	-29.6%	?	?
Cc1ccc(OCC(=O)NC(C)c2ccccc2)cc1 (centres undefined)	6.9%	12.2%	18.1%	17.5%	-18.1%
Cn1cnc(Sc2ncnc3nc[nH]c23)c1[N+](=O)[O-]	?	28.2%	-26.6%	3.6%	-27.4%
CC(=O)Oc1ccc(C(=O)Nc2ccc3c(c2)C(=O)N(CCC(=O)O)C3=O)cc1	0.3%	-1.8%	11.7µM*	0.3%	.
COc1cc2c(cc1OC)C(c1cccc([N+](=O)[O-])c1)NC(=O)C2 (centres undefined)	-22.0%	-3.2%	6.57µM*	-2.0%	3.9%
Cc1ccc(-c2csc(/C(C#N)=C/Nc3ccc4c(c3)OCCO4)n2)cc1	0.3%	-4.1%	77.8%	5.7%	33.5%
CCn1c(=O)cc(SCC(=O)N2CCN(C(=O)c3ccco3)CC2)c2ccccc21	4.1%	-1.5%	5.86µM*	-4.4%	-14.4%
O=C(NC(=S)NC(c1ccccc1)c1ccncc1)c1ccccc1 (centres undefined)	-34.3%	13.7%	9.28µM*	-5.1%	?
O=C(Cn1c(-c2cccs2)cc2ccccc21)N1CCN(c2ccc(F)cc2)CC1	4.6%	.	.	.	.
CCOC(=O)C1Nc2ccc(C)cc2C2C=CCC12 (centres undefined)	.	-2.3%	.	.	.
CC1=C(C(=O)NC(C)c2ccc3c(c2)OCCO3)C2(CCC(C)CC2)OC1=O (centres undefined)	-2.9%	8.6%	10.4µM*	-12.2%	?
CSc1nnc(C)c(=O)n1COC(=O)c1cc(Cl)ccc1[N+](=O)[O-]	22.4µM*	-3.1%	0.0%	.	5.5%
COc1cc(OC)cc(C(=O)NCC(=O)N2CCN(c3ccc(O)cc3)CC2)c1	?	-2.2%	?	19.9%	-5.1%
COc1ccc(C(=O)OCC(O)COC(=O)c2ccc(OC)cc2)cc1	.	-12.1%	.	.	.
c1ccc(CCn2nnnc2C(c2cccs2)N2CCN(Cc3ccc4c(c3)OCO4)CC2)cc1 (centres undefined)	32.8%	?	-5.0%	-5.0%	?
COc1ccc(C(=O)Nc2ccc(NC(C)=O)cc2)cc1S(=O)(=O)N(C)Cc1ccccc1	7.0%	4.5%	4.65µM*	.	?
